The campaign covered roughly 390,000 compounds. About 2,200 (0.56%) were called active. Entries that show only a call come without a potency. Not shown: some 3% with an inconclusive outcome. Calls come from the whole dose curve; as a rule, active = well fitted inhibition curve with a large enough effect; inconclusive = small, poorly fitted or top-dose-only effect; inactive = no such curve, though single readings can be large or run the other way. Only a selection was taken, and actives are over-represented in it overall.
Molecular target: Chromobox protein homolog 1 (Homo sapiens) (UniProt P83916)
Experiment: HTS for Inhibitors of HP1-beta Chromodomain Interactions with Methylated Histone Tails; note: nearly all actives have a fitted effect of over 70% in size
Conditions: AlphaScreen HP1-beta / biotin-H3K9me3 peptide binding; series mostly up to 114 µM
Method in brief: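 AlphaScreen: HP1-beta (50 nM) preformed 30 min with biotin-H3(1-18)K9me3 peptide (50 nM) in PBS pH 7.4, 0.01% Tween-20. Compound added for 30 min at RT, then streptavidin donor/nickel chelate acceptor beads (10 ug/mL) for 30 min.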
Potency is the fitted concentration of half-maximal effect.

Sequence of Chromobox protein homolog 1 (Homo sapiens) (P83916 whole entry, looked up): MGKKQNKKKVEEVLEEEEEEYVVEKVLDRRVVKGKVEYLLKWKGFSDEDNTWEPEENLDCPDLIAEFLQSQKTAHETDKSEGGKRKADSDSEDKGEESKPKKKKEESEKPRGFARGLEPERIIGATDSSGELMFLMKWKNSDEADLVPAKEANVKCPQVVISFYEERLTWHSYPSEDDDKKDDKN

| Compound | Potency |
| --- | --- |
| O=C(CN1CCCCCC1)Nc1ccc(Br)cc1Br | inactive |
| Cc1ccc(Cl)cc1NC(=O)/C(C#N)=C\c1cn(Cc2ccc(F)cc2)c2ccccc12 | inactive |
| CCc1c(C)sc(NC(=O)C2c3ccccc3Oc3ccccc32)c1C(=O)OC(C)C | inactive |
| Cc1cc([N+](=O)[O-])c(N2CCC[C@@H]2C(=O)O)c([N+](=O)[O-])c1 | inactive |
| CCOC(=O)C1C(=O)C=C(c2ccc(OC)cc2)CC1c1ccco1 (configuration not stated) | inactive |
| CCOc1ccc(Nc2nc3c(S(=O)(=O)c4cccc(Cl)c4)nnn3c3ccsc23)cc1 | inactive |
| CCN(CC)S(=O)(=O)c1cccc(NC(=O)c2ccc(S(=O)(=O)N3CCCC3)cc2)c1 | inactive |
| CC(C)Cn1c(=O)c2ccccc2n2c(CCC(=O)N3CCN(c4cccc(Cl)c4)CC3)nnc12 | inactive |
| CCN(CC)C(=O)CSc1nc2cc3c(cc2c(=O)n1CCCC(=O)NCc1ccc2c(c1)OCO2)OCO3 | inactive |
| COc1ccc(C(CCN2CCOCC2)c2c(OC)cc(OC)c3c2OC(=O)CC3c2ccc(OC)cc2)cc1 (configuration not stated) | inactive |
| COc1ccc(OCCCn2c(C3CC(=O)N(c4ccc(F)cc4)C3)nc3ccccc32)cc1 (configuration not stated) | inactive |
| COc1ccc(Cn2c(=O)[nH]c3cc(C(=O)N4CCN(C(=O)c5ccco5)CC4)ccc3c2=O)cc1 | inactive |
| Cc1ccc(Nc2nc3ccccc3nc2-n2nc(C)cc2C)c(Cl)c1 | inactive |
| COC(=O)c1ccc(/C=N/N2C(C)CCCC2C)cc1 (configuration not stated) | inactive |
| CCOC(=O)c1ccccc1NC(=O)c1sc2nc(-c3ccc(F)cc3)cn2c1C | inactive |
| COc1ccc(C(=O)Nc2nonc2-c2ccc(OC)c(OC)c2)cc1Cl | inactive |
| Cc1oc2ccc(O)c(CN3CCCCC3)c2c1C(=O)Nc1cccc(C(F)(F)F)c1 | inactive |
| COc1ccc(CN2CCC(=O)c3ccccc3S2(=O)=O)cc1 | inactive |
| Cc1csc2nc(COC(=O)c3ccccc3NC(=O)c3ccccc3Cl)cc(=O)n12 | inactive |
| CCS(=O)(=O)c1cc([N+](=O)[O-])c(Sc2ccccc2N)s1 | 39.8 µM (active) |
| CSc1nc(-c2ccccc2Cl)nc2c1Cc1c(CO)cnc(C)c1O2 | inactive |
| COc1ccc(N2C(=O)/C(=C\c3ccco3)N=C2SCC(N)=O)cc1Cl | inactive |
| COc1ccc(Cc2nc3ccc(C(=O)NCc4ccccc4C)cc3o2)cc1 | inactive |
| CCOC(=O)C1=C(NC(=S)NC(=O)c2ccccc2)c2ccccc2CC1(C)C | inactive |
| C=CC(=O)Nc1ccc(Nc2ccnc(Nc3ccc(N4CCN(C)CC4)cc3)n2)cc1 | 44.7 µM (active) |

| Compound | Potency |
| --- | --- |
| CC(Sc1oc(-c2ccco2)nc1S(=O)(=O)c1ccc(Br)cc1)c1ccccc1 (configuration not stated) | inactive |
| COC(=O)/C=C\C(=O)Nc1cccc([N+](=O)[O-])c1 | 10 µM (active) |
| Nc1[nH][nH]c(=O)c1N=Nc1ccc2c(c1)OCO2 | inactive |
| Cc1ccccc1C(=O)Nc1ccc(N2CCCCCC2)cc1 | 35.5 µM (active) |
| O=C(COc1ccccc1)Nc1ccc(N2CCN(C(=O)c3cccs3)CC2)cc1 | inactive |
| CCOc1ccc(CC(=O)NCCc2csc3nc(-c4ccccc4F)nn23)cc1 | inactive |
| CC1=C(c2ccc(C)c(C)c2)S(=O)(=O)NC1=NCc1ccccc1Cl | inactive |
| CN(C)c1ccc(/C=C/C(=O)c2ccc(C(C)(C)C)cc2)cc1[N+](=O)[O-] | 31.6 µM (active) |
| Oc1c(CN2CCOCC2)ccc(CN2CCOCC2)c1O | 15.8 µM (active) |
| COc1ccc(NC(=O)N2CCCC(C(=O)Nc3ccccc3OC)C2)cc1 (configuration not stated) | inactive |
| Cc1ccc(-c2cn3c(n2)sc2cc(C(=O)NCCCc4ccccc4)ccc23)cc1 | inactive |
| O=C(O)C1CCN(c2ccc([N+](=O)[O-])cc2[N+](=O)[O-])CC1 | inactive |
| COc1cccc(N2CC(NC(=O)/C=C\c3ccccc3)CC2=O)c1 (configuration not stated) | inactive |
| Nc1ncc(S(=O)(=O)Nc2ccc(OC(F)(F)F)cc2)cn1 | inactive |
| COc1ccc(CCNC(=O)CCCCn2c(=O)c3ccccc3n(Cc3ccccc3)c2=O)cc1OC | inactive |
| O=C(O)c1ccccc1N=N/C(=N/Nc1cc(S(=O)(=O)O)ccc1O)c1ccccc1 | 10 µM (active) |
| O=c1ccc2c(-c3ccccc3S(=O)(=O)O)c3ccc(O)c(O)c3oc-2c1O | 1 µM (active) |
| Cc1ccc(C(=O)Nc2ccccc2F)cc1S(=O)(=O)N1CCOCC1 | inactive |
| Cc1ccc(C)c(Cn2c(CCCNC(=O)C3CCCCC3)nc3ccccc32)c1 | inactive |
| Cc1cc(C)c(C=NNc2nc3c([nH]2)c(=O)n(C)c(=O)n3C)c(C)c1 | inactive |
| COc1cccc(-c2nc(CS(=O)(=O)CC(=O)N3CCN(c4cc(C)ccc4C)CC3)c(C)o2)c1 | inactive |
| CCN(C(=O)CSc1nnc(C)n2c1cc1occc12)c1ccccc1 | inactive |
| CCN(CC)c1ccc(NC(=O)CN2CCN(c3ccccn3)CC2)cc1 | inactive |
| CCOC(=O)C1=C(c2ccc(OC)cc2)C(=O)c2ccccc2C1=O | 31.6 µM (active) |
| COc1ccc(NC(=O)CN(C)C(=O)c2ccc(NC3CC3)c([N+](=O)[O-])c2)cc1 | inactive |

| Compound | Potency |
| --- | --- |
| COc1ccc(C2/C=C\CN(Cc3ccco3)C(C)C(=O)N2Cc2ccc(F)cc2)cc1 (configuration not stated) | inactive |
| COc1ccc(CCNc2ncnc3c2cnn3-c2ccc(C)cc2)cc1 | inactive |
| N#C/C(=C\C1=C(N2CCOCC2)C(=C\c2ccccc2)/CC1)C(=O)Nc1ccccc1F | 7.08 µM (active) |
| O=S(=O)(Nc1ccc2nc(-c3cccc(Cl)c3)oc2c1)c1ccccc1 | inactive |
| Brc1nc2ncnc(NCc3ccco3)c2[nH]1 | inactive |
| COC(=O)c1ccc(NC(=O)CCc2c(C)nn(-c3ccc(N4CCCC4)nn3)c2C)cc1 | inactive |
| COc1ccc(S(=O)(=O)/N=C2\C=C(NS(=O)(=O)c3ccccc3)C(=O)c3ccccc32)cc1 | 28.2 µM (active) |
| COc1ccc(CCN2C(=O)N(c3cccc(OC)c3)C(=O)C2CC(=O)Nc2ccccc2)cc1 (configuration not stated) | inactive |
| COc1ccc(Cn2ccn(Cc3cccc(OC)c3)c(=O)c2=O)cc1 | inactive |
| COc1cc(OC)c2c(c1C(CCN1CCCCC1)c1ccc(N(C)C)cc1)OC(=O)CC2c1ccc(N(C)C)cc1 (configuration not stated) | inactive |
| COc1ccc(-c2nc(SCC(=O)N3CCCCC3C)n[nH]2)cc1 (configuration not stated) | inactive |
| O=c1cc(-c2ccccc2)n2c(SCc3ccccc3)nnc2[nH]1 | inactive |
| COc1cccc(-c2nc(S(=O)(=O)c3ccc(C)cc3)c(NCc3ccccc3)o2)c1 | inactive |
| Cn1nnc(NC(=S)NC(=O)c2ccccc2)n1 | 70.8 µM (active) |
| COc1ccc(N(C)C(=O)C2CCN(S(=O)(=O)c3cc(Br)cc4c3N(C(C)=O)CC4)CC2)cc1 | inactive |
| CCCCN1C(=O)/C(=C(/C#N)C(N)=O)c2ccccc21 | inactive |
| CN(C)c1ccc(S(=O)(=O)NCC(=O)NCC2CCCCC2)cc1[N+](=O)[O-] | inactive |
| O=C(OC12CC3CC(CC(C3)C1)C2)c1ccc(NCc2cc(O)ccc2O)cc1 | 70.8 µM (active) |
| CCOc1ccc(NC(=O)CSc2nnc3c(n2)[nH]c2ccc(S(=O)(=O)N4CCOCC4)cc23)cc1 | inactive |
| Oc1ccc(CNc2ccccc2O)cc1 | 50.1 µM (active) |
| Cn1c(=O)c(=O)n(C)c2cc(S(=O)(=O)NCCc3ccccc3)ccc21 | inactive |
| C=CCCN(C(Cc1ccccc1)C(=O)OC)S(=O)(=O)c1cc(Br)ccc1Br (configuration not stated) | inactive |
| Cc1ccc(C(=O)COC(=O)CCCC(=O)NC2CCCCC2)cc1[N+](=O)[O-] | inactive |
| Clc1cccc(-n2ncc3c(NCCc4ccccc4)ncnc32)c1 | inactive |
| CCOc1ccc(NC(=O)c2cc(S(=O)(=O)N3CCCC3)c[nH]2)cc1 | inactive |

| Compound | Potency |
| --- | --- |
| COCCCn1c(Cc2csc(Nc3cccc(Cl)c3)n2)nnc1SCC(=O)OC1CCCCC1 | 50.1 µM (active) |
| Cc1cccc(-n2c(N)c(C(=O)N3CCN(C)CC3)sc2=S)c1 | 7.94 µM (active) |
| COc1ccc(CCC(=O)NCCc2csc(-c3ccc(Cl)cc3)n2)cc1 | inactive |
| COC(=O)C1=C(C)N(c2ccc(C)cc2)/C(=C/c2ccc(O)cc2)C1=O | inactive |
| OCCNc1ncnc2oc(-c3ccco3)c(-c3ccco3)c12 | inactive |
| CC1CCN(S(=O)(=O)c2ccc3c(c2)N(CC(=O)NCCc2ccccc2)C(=O)CO3)CC1 | inactive |
| CC(=O)Nc1ccc(S(=O)(=O)Nc2ccc(N3CCCCC3)cc2)cc1 | 20 µM (active) |
| Cc1ccc2cccc(NC(=O)c3cccc4ccccc34)c2n1 | inactive |
| CC1(C)C/C(=N/Nc2ccc([N+](=O)[O-])cc2[N+](=O)[O-])C(C)(C)O1 | inactive |
| CCOc1ccccc1N(C)C(=O)c1cc2c(s1)-c1ccccc1OC2 | inactive |
| CN(C)c1ccc(Nc2c3c4c(cccc4n(C)c2=O)C(=O)c2ccccc2-3)cc1 | 4.47 µM (active) |
| CCOc1ccccc1NC(=O)Cn1c2ncccc2c(=O)n1-c1ccc(C)c(C)c1 | inactive |
| COc1cc(NC(=O)c2nn(-c3ccc(C)cc3)c(=O)c3c2c2ccccc2n3C)cc(OC)c1OC | inactive |
| Cc1ccccc1CS(=O)(=O)CC1Nc2ccc(C(=O)NCc3ccc(Cl)cc3)cc2NC1=O (configuration not stated) | inactive |
| CNC(=O)[C@]1(C(F)(F)F)C[C@H](CCc2ccccc2)CCCO1 | inactive |
| O=C1CSC(=S)N1/N=C/c1ccc(O)c([N+](=O)[O-])c1 | 39.8 µM (active) |
| Cc1ccc(C)c(N2CCN(c3ccc4cc(S(=O)(=O)N5CCC(C)CC5)ccc4n3)CC2)c1 | inactive |
| Cc1ccccc1Nc1c(-c2ccccc2)nc2ncccn12 | inactive |
| CC1(C)N=C(SCc2ccccc2Cl)c2ccccc2N1 | inactive |
| CCCN(C(=O)Cn1ncc2c([nH]c3ccc(C)cc32)c1=O)c1ccccc1C | inactive |
| COc1cc(C(=S)NCc2ccccc2)cc(Br)c1O | 7.94 µM (active) |
| COc1ccc(-c2onc(C)c2C)cc1S(=O)(=O)NCCc1ccccc1 | inactive |
